The panel holds about 83,000 compounds, 20% with a hit somewhere; the sample as a whole holds those more often.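 How to read the values: 0–100, growth inhibition (40 = 60% inhibited); 0, no net growth; -100 to 0, cell death (-40 = 40% of starting cells died; -100 = all dead).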 The source made the active and inactive calls. Rule for the calls: active = growth percent below 10; inactive = the rest.
Experiments:
Experiment in all cases: NCI-60 one-dose screen, 48 h (100 = growth as untreated, 0 = no growth, -100 = all killed)
Settings in all cases: 10 µM unless noted
[1] = system: NCI-H23 lung
[2] = system: NCI-H226 lung
[3] = system: NCI-H322M lung
[4] = system: HOP-62 NSCLC
[5] = system: NCI-H460 lung
[6] = system: HOP-92 NSCLC
[7] = system: NCI-H522 lung
[8] = system: A549/ATCC NSCLC
[9] = system: 786-0 renal
[10] = system: COLO 205 colon
[11] = system: DU-145 prostate
[12] = system: K-562 leukemia
[13] = system: MALME-3M melanoma
[14] = system: MDA-MB-231 breast
[15] = system: RXF 393 renal
[16] = system: SF-268 CNS
[17] = system: SF-295 CNS
[18] = system: SF-539 CNS
[19] = system: UACC-257 melanoma
[20] = system: M14 melanoma

Measured: growth

Cc1ccc([C@H]2C(C(=O)c3ccc(Cl)cc3)C3(N[C@@H]2c2ccccc2)C(=O)Nc2ccccc23)cc1 (stereo not given in full)
inactive: [1] 44.1% | [2] 45.5% | [3] 55.4% | [4] 44% | [5] 45.8% | [7] 12.9% | [8] 25.9% | [9] 33.4% | [10] 19.2% | [11] 80.2% | [12] 11.8% | [13] 20.5% | [14] 27.2% | [15] 19% | [16] 61.1% | [17] 42.6% | [18] 83.9% | [19] 26.9% | [20] 28.7%
active: [6] -3.21%

CCOc1ccc(C(=O)NC(=S)Nc2ccc(S(N)(=O)=O)cc2)cc1
inactive: [1] 97.5% [100 µM] | [2] 97.1% [100 µM] | [3] 101% [100 µM] | [4] 102% [100 µM] | [5] 102% [100 µM] | [6] 87.9% [100 µM] | [7] 77.5% [100 µM] | [8] 101% [100 µM] | [9] 99% [100 µM] | [10] 119% [100 µM] | [11] 105% [100 µM] | [12] 98.1% [100 µM] | [13] 87.6% [100 µM] | [14] 102% [100 µM] | [15] 102% [100 µM] | [16] 102% [100 µM] | [17] 104% [100 µM] | [18] 91.7% [100 µM] | [19] 90.6% [100 µM] | [20] 102% [100 µM]

CC(C)c1sc(NC(=O)c2cc(NC(=O)c3cc(NC(=O)c4nccn4C)cn3C)cn2C)nc1C(=O)NCCCN(C)C
inactive: [1] 75.3% | [2] 71.2% | [3] 95.6% | [4] 80.1% | [5] 118% | [7] 38.3% | [8] 106% | [9] 104% | [10] 69.1% | [11] 91.7% | [12] 30.8% | [13] 65% | [14] 85.5% | [15] 76.6% | [16] 57.9% | [17] 100% | [18] 76.9% | [19] 82.3% | [20] 94.3%
active: [6] -0.363%

COc1ccc(C2=NN(c3ccccc3)C(c3ccc(OC)c(OCc4ccccc4)c3)C2)cc1OC (stereo not given)
inactive: [1] 99.8% | [2] 85.4% | [3] 102% | [4] 96.7% | [5] 105% | [6] 109% | [7] 78.2% | [8] 101% | [9] 90.9% | [10] 115% | [11] 105% | [12] 95% | [13] 92.6% | [14] 100% | [15] 98.1% | [16] 96.5% | [17] 107% | [18] 99.9% | [19] 103% | [20] 104%

CC(=O)OC[C@@]1(C)C2CC[C@]3(C)C(CC=C4C5CC(C)(C)CC[C@]5(C(=O)Nc5ccc(Br)cc5)CC[C@]43C)[C@@]2(C)C[C@@H](OC(C)=O)[C@@H]1OC(C)=O (stereo not given in full)
inactive: [1] 45.6% | [2] 45.2% | [3] 67.9% | [4] 38.5% | [5] 17% | [6] 54.7% | [7] 45.6% | [8] 38.9% | [9] 51.2% | [10] 43.8% | [11] 49% | [12] 19.2% | [13] 55.9% | [14] 62.3% | [15] 72.8% | [16] 66.1% | [17] 26.8% | [18] 38.7% | [19] 20% | [20] 52.6%

O=C(COc1ccc(NC(=O)Nc2ccc(Cl)c(Cl)c2)cc1)N=Nc1c(O)[nH]c2ccc(Br)cc12
active: [1] -10.7% | [2] -58.1% | [3] -15.4% | [4] -71.3% | [5] 7.45% | [6] -43.5% | [7] -64.7% | [8] -45.8% | [9] -70.3% | [10] -57% | [11] -30.1% | [12] 7.78% | [13] -85.4% | [14] -59.3% | [15] -54.3% | [16] 1.44% | [17] -68.3% | [18] -90.8% | [19] -76.5% | [20] -63.8%

CC1(C)CC[C@]2(C(=O)Nc3ccc(Br)cc3)CC[C@]3(C)C(=CCC4[C@@]5(C)C[C@@H](O)[C@H](O)[C@@](C)(CO)C5CC[C@]43C)C2C1 (stereo not given in full)
active: [1] 9.43% | [2] -28.6% | [4] 5.6% | [5] -42.1% | [6] -53.4% | [7] -31.3% | [9] -28.2% | [10] -74.1% | [12] 5.08% | [14] -43.3% | [15] -64.5% | [17] -13.3% | [18] -5.36%
inactive: [3] 54.5% | [8] 17.2% | [11] 21.5% | [13] 33.2% | [16] 43.8% | [19] 11.1% | [20] 31.9%

COc1cc2oc(-c3cccc(C(=O)Nc4cccc([N+](=O)[O-])c4)c3)cc(=O)c2c(OC)c1OC
inactive: [1] 41.1% | [3] 40.2% | [5] 32.3% | [8] 23% | [10] 91% | [11] 29.5% | [12] 69.2% | [13] 11.4% | [14] 11.5% | [19] 31.7% | [20] 58.2%
active: [2] -18.5% | [4] -13.4% | [6] 6.73% | [7] -46% | [9] -22.9% | [15] -13.4% | [16] -3.57% | [17] -0.211% | [18] 3.56%

CCCSc1nc(NCCc2c[nH]c3ccccc23)c(C#N)c(-c2ccc(OC)cc2)n1
active: [15] -17.3%
inactive: [1] 73.7% | [2] 50.7% | [3] 89% | [4] 64.5% | [5] 19% | [6] 64.7% | [7] 43.8% | [8] 53.3% | [9] 31.9% | [10] 61.3% | [11] 62.2% | [12] 23.5% | [13] 83.1% | [14] 41.2% | [16] 57.4% | [17] 29.7% | [18] 50.6% | [19] 89.8% | [20] 63.5%

NS(=O)(=O)c1ccc(N=Nc2c(O)n(CC(=O)Nc3ccccc3Cl)c3ccccc23)cc1
active: [2] -1.16% | [10] -19.1% | [18] -10%
inactive: [1] 30% | [3] 29.2% | [4] 17.6% | [5] 14.5% | [6] 33.7% | [7] 51.8% | [8] 18.5% | [9] 11.9% | [11] 28.8% | [12] 16.2% | [13] 16% | [14] 15.4% | [15] 24.4% | [16] 77.4% | [17] 15.1% | [19] 53.2% | [20] 23.8%

COc1ccc(C2=NN(C(C)=O)C(c3ccc(OCc4ccc(Cl)cc4)c(OC)c3)C2)cc1OC (stereo not given)
inactive: [1] 58% | [2] 49.9% | [3] 81.9% | [4] 76.2% | [5] 41.3% | [6] 37.1% | [7] 28.5% | [8] 29% | [9] 57.9% | [10] 41.3% | [11] 51.3% | [12] 31% | [13] 48.1% | [14] 69.6% | [15] 52.9% | [16] 47.1% | [17] 37.8% | [18] 63.8% | [19] 40.2% | [20] 54.2%

Cc1cc(=O)oc2cc(OCCCOc3ccc(/C=C/C(=O)Nc4ccccc4N)cc3)ccc12
active: [7] -13.8% | [10] -53.6% | [14] -2.67% | [18] 1.75%
inactive: [1] 45.2% | [2] 18.4% | [3] 54.7% | [4] 16.7% | [5] 14.5% | [6] 43.4% | [8] 25.8% | [9] 26.1% | [11] 33.1% | [12] 18.2% | [13] 42% | [15] 49.5% | [16] 21.9% | [17] 27.4% | [19] 38.2% | [20] 41.8%

CC(C)CSc1nc(NCCc2c[nH]c3ccccc23)c(C#N)c(-c2ccc(Cl)cc2)n1
inactive: [1] 69.2% | [2] 51.3% | [3] 86.5% | [4] 49.3% | [5] 30.3% | [6] 36.3% | [7] 68.7% | [8] 63% | [9] 67% | [10] 41% | [11] 67.1% | [12] 13.6% | [13] 81.9% | [14] 48.2% | [15] 31% | [16] 55% | [17] 66.4% | [18] 60.9% | [19] 85.8% | [20] 67.6%

COc1ccc(-c2ccnc(SCc3cc4cc(Cl)ccc4[nH]c3=O)n2)cc1
active: [2] -32.1% | [4] -17.3% | [6] -32% | [9] -25.5% | [15] -10.7% | [16] 0.935%
inactive: [1] 57.8% | [3] 87.8% | [5] 19.6% | [7] 34.2% | [8] 60.7% | [10] 105% | [11] 35.6% | [12] 79.1% | [13] 27.9% | [14] 26.9% | [17] 26.5% | [18] 46.2% | [19] 72.1% | [20] 73.8%

S=c1c2ccccc2nc2n1CCc1c-2[nH]c2ccccc12
inactive: [1] 62% | [2] 30.8% | [3] 60.6% | [4] 38.5% | [5] 71.2% | [6] 25.2% | [7] 56.7% | [8] 68.2% | [9] 46.9% | [10] 90.7% | [11] 68.1% | [12] 57.8% | [13] 54.2% | [14] 40.8% | [15] 28.7% | [16] 57.7% | [17] 63.4% | [18] 43.4% | [19] 66.1% | [20] 70.1%

From PubChem BioAssay (NCI)
